In PubChem BioAssay:
Activity calls are given as the source filed them.

Assays:
[1] = system: PRMT1 (protein arginine N-methyltransferase 1); assay: PRMT1 binders on small-molecule microarrays, primary screen, biochemical, small-molecule microarray, 635 nm fluorescence (AID 1088); conditions: small-molecule microarray binding, higher = more signal;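 further: binding of Prmt1 protein to compounds spotted on small-molecule microarray slides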
[2] = yeast growth modulation, basal conditions, primary screen, YJM789 clinical isolate, OD600, 24 h (AID 1089);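 further: growth of clinical yeast isolate S. cerevisiae YJM 789 seeded 1000 cells per well; test concentration not given here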; conditions: S. cerevisiae YJM789 growth, higher = more signal, called active from +8 up or from −8 down
[3] = fission yeast growth modulation, primary screen, strain 972, OD600, 24 h, no modulator (AID 1090);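 further: basal condition with compound alone and no growth modifier present; test concentration not given here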; conditions: S. pombe 972 growth, higher = more signal, called active from +8 up or from −8 down
[4] = S. cerevisiae growth modulation with rapamycin, primary screen, strain BY4716, OD600, 96 h (AID 1091); conditions: higher = more signal, called active from +8 up or from −8 down; further: test concentration not given here
[5] = target: Torsin-1A-interacting protein 2 (Homo sapiens) (UniProt Q8NFQ8); assay: LULL1 binders on small-molecule microarray, primary screen, cell lysate, human LULL1 lysate, 635/667 nm fluorescence (AID 1092); conditions: hLULL1 lysate binding, 635 nm fluorescence, higher = more signal;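 further: probe is lysate of COS7 cells overexpressing human LULL1; score merges per-feature 667 nm fluorescence with signal-to-noise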
Torsin-1A-interacting protein 2 (Homo sapiens), sequence (Q8NFQ8 whole entry, looked up): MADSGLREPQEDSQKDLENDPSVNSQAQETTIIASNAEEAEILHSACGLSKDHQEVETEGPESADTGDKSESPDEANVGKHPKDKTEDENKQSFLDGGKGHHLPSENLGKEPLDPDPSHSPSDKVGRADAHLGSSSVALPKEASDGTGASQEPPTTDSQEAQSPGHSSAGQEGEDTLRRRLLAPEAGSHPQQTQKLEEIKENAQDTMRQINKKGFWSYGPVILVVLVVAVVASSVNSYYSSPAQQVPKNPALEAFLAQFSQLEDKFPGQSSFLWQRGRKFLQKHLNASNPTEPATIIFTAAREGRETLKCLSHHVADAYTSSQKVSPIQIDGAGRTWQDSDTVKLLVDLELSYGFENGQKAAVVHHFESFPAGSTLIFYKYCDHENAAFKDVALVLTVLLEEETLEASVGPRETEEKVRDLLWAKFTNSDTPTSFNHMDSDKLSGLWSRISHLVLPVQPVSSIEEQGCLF

[6] = E. coli growth modulation, two-sided OD650, primary screen, E. coli filamentation project, strain DRC41, 24 h (AID 1093); conditions: OD650, 24 h, higher = more signal, called active from +8 up or from −8 down;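 further: MC1000 strain lacking acrAB efflux and sulA so SOS filamentation is blocked; test concentration not given here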
[7] = small-molecule microarray binders of probe aLefty2, primary screen, biochemical, biotinylated probe, 635/667 nm fluorescence (AID 1094); conditions: higher = more signal;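 further: score merges spot fluorescence near 667 nm with spot signal-to-noise ratio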
[8] = system: Noggin (protein binding on small-molecule microarray); assay: Noggin binders on small-molecule microarray, primary screen, biochemical, 635/667 nm fluorescence (AID 1095); conditions: 635 nm fluorescence, higher = more signal;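 further: score merges 667 nm feature fluorescence with signal to noise over triplicate slides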
[9] = target: Neurogenic locus notch homolog protein 3 (Homo sapiens) (UniProt Q9UM47); assay: NOTCH3 binders on small-molecule microarray, primary screen, biochemical, 635/667 nm fluorescence (AID 1096); conditions: NOTCH3 binding, 635 nm fluorescence, higher = more signal
Neurogenic locus notch homolog protein 3 (Homo sapiens), sequence (Q9UM47 whole entry, looked up): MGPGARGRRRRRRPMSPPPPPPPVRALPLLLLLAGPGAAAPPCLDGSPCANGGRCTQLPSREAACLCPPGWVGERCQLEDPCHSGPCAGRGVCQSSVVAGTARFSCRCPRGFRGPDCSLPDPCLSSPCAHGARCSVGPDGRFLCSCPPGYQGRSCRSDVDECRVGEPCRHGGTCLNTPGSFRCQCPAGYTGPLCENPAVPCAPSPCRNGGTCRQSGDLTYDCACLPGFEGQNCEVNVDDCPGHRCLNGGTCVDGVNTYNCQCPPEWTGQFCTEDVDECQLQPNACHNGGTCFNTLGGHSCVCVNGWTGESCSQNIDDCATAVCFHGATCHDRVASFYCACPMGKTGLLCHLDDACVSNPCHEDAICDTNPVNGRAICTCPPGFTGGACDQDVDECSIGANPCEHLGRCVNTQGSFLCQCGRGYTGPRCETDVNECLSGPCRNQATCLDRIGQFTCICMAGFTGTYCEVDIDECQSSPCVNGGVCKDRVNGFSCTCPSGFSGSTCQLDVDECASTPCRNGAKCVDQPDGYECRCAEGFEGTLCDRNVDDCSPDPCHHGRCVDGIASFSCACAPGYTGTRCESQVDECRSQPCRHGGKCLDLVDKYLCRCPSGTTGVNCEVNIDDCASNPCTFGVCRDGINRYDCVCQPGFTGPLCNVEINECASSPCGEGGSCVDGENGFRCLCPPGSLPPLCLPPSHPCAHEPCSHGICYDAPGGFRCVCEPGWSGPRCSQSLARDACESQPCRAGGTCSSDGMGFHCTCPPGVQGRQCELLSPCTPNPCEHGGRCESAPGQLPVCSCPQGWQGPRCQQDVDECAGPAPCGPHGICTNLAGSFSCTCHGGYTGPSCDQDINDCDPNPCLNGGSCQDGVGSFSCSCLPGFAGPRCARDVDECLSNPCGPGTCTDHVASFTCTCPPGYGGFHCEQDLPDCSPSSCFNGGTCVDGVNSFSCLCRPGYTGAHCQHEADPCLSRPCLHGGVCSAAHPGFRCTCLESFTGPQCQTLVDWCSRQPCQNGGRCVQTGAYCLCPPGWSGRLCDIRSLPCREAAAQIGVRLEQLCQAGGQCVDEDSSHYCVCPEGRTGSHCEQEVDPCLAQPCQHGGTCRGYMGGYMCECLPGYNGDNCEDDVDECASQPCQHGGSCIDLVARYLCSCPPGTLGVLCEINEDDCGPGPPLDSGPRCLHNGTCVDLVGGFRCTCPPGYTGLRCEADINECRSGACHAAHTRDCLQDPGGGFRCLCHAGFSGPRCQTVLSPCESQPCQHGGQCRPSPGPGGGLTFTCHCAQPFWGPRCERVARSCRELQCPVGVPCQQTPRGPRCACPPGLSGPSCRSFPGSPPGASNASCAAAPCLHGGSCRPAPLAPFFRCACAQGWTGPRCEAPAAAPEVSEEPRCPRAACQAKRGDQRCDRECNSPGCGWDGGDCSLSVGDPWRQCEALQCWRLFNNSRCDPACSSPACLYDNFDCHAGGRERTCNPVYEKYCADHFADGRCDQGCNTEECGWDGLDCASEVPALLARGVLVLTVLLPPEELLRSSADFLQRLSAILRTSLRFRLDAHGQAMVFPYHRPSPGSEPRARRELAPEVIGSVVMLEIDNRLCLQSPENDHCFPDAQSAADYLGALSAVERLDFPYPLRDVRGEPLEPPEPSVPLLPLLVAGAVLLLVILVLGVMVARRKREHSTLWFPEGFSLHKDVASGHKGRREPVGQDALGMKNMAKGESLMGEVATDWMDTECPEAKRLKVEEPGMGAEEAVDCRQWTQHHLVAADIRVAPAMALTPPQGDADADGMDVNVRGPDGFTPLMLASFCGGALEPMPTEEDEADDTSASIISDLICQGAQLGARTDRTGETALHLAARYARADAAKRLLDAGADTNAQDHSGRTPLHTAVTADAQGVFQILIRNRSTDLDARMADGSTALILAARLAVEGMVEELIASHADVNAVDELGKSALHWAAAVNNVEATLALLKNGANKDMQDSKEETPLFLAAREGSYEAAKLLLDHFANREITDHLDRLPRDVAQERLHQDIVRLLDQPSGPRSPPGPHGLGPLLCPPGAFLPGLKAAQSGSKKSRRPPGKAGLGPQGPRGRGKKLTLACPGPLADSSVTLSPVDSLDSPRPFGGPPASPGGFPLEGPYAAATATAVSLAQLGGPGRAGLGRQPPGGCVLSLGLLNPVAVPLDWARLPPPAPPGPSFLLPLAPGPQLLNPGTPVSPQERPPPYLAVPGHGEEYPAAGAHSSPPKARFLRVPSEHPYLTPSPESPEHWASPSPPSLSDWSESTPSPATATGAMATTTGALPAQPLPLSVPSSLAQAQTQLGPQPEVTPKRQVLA

[10] = small-molecule microarray binders of probe aEGFR, primary screen, biochemical, biotinylated probe, 635/667 nm fluorescence (AID 1097); conditions: higher = more signal;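 further: probe is a biotinylated anti-EGFR antibody binding compounds printed on slides; score combines fluorescence near 667 nm and signal to noise of each spot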
[11] = system: Plasmodium falciparum Sir2 (PF13_0152, Sir2A); assay: pfSir2 binders on small-molecule microarrays, primary screen, biochemical, small-molecule microarray, 635 nm fluorescence (AID 1098); conditions: small-molecule microarray binding, fluorescence 635 nm; higher = more signal;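 further: score merges spot fluorescence intensity with its signal-to-noise ratio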
[12] = small-molecule microarray binders of probe aDKK1, primary screen, biochemical, biotinylated probe, 635/667 nm fluorescence (AID 1099); conditions: higher = more signal;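 further: score merges 667nm spot fluorescence with signal to noise across triplicate slides; reference of the scale not given here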
[13] = small-molecule microarray binders of probe aCHRDL2, primary screen, biochemical, biotinylated probe, 635/667 nm fluorescence (AID 1100); conditions: higher = more signal
[14] = splicing luciferase reporter signal modulators, primary screen, spliceosome inhibition project, cell-based, HEK293, splice +/- reporter (AID 1101); conditions: luminescence, 24 h, higher = more signal, called active from +8 up or from −8 down;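 further: HEK293 cells carrying a splicing-competent luciferase reporter gene; test concentration not given here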
[15] = target: Fibroblast growth factor 10 (Homo sapiens) (UniProt O15520); assay: FGF10 binders on small-molecule microarrays, primary screen, biochemical, small-molecule microarray, 635 nm fluorescence (AID 1102); conditions: FGF10 binding, fluorescence 635 nm, higher = more signal
Fibroblast growth factor 10 (Homo sapiens), sequence (O15520 whole entry, looked up): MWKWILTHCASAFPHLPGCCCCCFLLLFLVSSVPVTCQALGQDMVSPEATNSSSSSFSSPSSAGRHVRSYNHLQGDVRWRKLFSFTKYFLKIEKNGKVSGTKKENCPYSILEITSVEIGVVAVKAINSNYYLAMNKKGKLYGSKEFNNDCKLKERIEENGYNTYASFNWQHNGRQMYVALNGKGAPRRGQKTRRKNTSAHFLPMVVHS

[16] = system: glycogen synthase kinase-3 (GSK3A per assay name; protocol says GSK3B); assay: GSK3 binders on small-molecule microarrays, primary screen, biochemical, small-molecule microarray, 635 nm fluorescence, GSK3A (AID 1103); conditions: small-molecule microarray binding, fluorescence 635 nm; higher = more signal; further: the record names both GSK3A and GSK3B
[17] = target: Epidermal growth factor receptor (Homo sapiens) (UniProt P00533); assay: EGFR binders on small-molecule microarrays, primary screen, biochemical, small-molecule microarray, 635 nm fluorescence (AID 1104); conditions: EGFR binding, higher = more signal;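 further: score merges 667 nm emission intensity with spot signal to noise over triplicate slides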
Epidermal growth factor receptor (Homo sapiens), sequence (P00533 whole entry, looked up): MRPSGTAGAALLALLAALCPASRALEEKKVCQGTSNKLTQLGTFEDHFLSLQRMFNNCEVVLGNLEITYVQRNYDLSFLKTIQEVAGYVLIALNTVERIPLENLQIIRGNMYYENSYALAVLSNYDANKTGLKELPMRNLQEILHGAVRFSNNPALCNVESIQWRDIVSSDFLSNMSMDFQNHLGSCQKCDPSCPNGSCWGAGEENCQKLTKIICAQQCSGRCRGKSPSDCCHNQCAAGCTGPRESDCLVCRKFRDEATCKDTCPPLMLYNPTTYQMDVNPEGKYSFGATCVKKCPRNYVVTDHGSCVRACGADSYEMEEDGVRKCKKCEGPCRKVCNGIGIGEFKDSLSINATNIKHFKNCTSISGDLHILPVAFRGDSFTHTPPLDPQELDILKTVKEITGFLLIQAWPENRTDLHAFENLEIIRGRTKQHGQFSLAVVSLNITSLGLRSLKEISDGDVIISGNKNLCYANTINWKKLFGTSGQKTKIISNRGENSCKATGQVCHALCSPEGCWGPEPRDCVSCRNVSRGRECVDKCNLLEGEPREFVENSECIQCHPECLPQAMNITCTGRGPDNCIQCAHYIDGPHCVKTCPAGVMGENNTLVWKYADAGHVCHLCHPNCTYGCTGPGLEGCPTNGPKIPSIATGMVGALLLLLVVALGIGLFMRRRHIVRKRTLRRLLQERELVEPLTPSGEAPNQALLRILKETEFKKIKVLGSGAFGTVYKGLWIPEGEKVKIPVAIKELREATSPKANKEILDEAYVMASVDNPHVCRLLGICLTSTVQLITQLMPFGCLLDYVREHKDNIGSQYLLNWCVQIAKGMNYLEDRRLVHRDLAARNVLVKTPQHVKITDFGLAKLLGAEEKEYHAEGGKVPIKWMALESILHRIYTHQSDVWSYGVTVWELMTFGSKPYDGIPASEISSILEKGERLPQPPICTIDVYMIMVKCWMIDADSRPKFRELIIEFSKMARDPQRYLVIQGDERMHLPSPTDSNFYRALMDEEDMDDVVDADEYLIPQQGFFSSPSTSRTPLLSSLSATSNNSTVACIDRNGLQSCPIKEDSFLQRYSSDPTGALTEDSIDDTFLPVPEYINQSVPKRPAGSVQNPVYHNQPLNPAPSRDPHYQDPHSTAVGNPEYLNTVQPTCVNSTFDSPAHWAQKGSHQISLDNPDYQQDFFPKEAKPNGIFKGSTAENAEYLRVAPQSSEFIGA

[18] = target: Follistatin-related protein 3 (Homo sapiens) (UniProt O95633); assay: FSTL3 binders on small-molecule microarrays, primary screen, biochemical, small-molecule microarray, 635 nm fluorescence (AID 1105); conditions: FSTL3 binding, higher = more signal;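 further: score merges emission near 667 nm and signal to noise per printed spot across three slides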
Follistatin-related protein 3 (Homo sapiens), sequence (O95633 whole entry, looked up): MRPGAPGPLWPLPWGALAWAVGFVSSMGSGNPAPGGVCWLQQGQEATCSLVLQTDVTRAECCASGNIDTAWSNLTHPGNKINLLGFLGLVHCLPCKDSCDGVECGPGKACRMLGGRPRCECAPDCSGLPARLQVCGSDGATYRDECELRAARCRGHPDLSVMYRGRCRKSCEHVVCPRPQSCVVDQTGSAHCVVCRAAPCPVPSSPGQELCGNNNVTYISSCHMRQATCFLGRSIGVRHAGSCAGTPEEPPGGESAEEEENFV

[19] = target: Dickkopf-related protein 1 (Homo sapiens) (UniProt O94907); assay: DKK1 binders on small-molecule microarrays, primary screen, biochemical, small-molecule microarray, 635 nm fluorescence scan (AID 1106); conditions: DKK1 binding, higher = more signal;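 further: score merges emission near 667 nm with signal to noise over three replicate slides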
Dickkopf-related protein 1 (Homo sapiens), sequence (O94907 whole entry, looked up): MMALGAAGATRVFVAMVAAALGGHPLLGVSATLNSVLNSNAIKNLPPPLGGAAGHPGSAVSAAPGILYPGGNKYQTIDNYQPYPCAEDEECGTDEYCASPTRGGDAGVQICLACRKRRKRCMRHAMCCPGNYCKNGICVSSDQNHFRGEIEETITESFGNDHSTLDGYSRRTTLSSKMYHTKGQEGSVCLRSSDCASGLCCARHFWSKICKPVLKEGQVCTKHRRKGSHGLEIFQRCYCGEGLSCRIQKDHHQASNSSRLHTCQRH

[20] = system: Inhibin beta A chain (activin A); assay: INHBA (activin A) binders on microarrays, primary screen, biochemical, small-molecule microarray, 635 nm fluorescence scan (AID 1107); conditions: small-molecule microarray binding, higher = more signal;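 further: mouse activin A protein probed at 4.33 µg/mL on printed slides; score merges bound-protein fluorescence near 667 nm with spot signal-to-noise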

Row | Compound | composite z-score [1] | z-score [2] | z-score [3] | z-score [4] | composite z-score [5] | z-score [6] | composite z-score [7] | composite z-score [8] | composite z-score [9] | composite z-score [10] | composite z-score [11] | composite z-score [12] | composite z-score [13] | z-score [14] | composite z-score [15] | composite z-score [16] | composite z-score [17] | composite z-score [18] | composite z-score [19] | composite z-score [20]
1 | COCCOC(=O)N1C(=O)[C@@]2(c3cc(C#CC4=CCCCC4)ccc31)[C@H](C(=O)NC[C@H](O)c1ccccc1)[C@H]1C(=O)O[C@H](c3ccccc3)[C@H](c3ccccc3)N1[C@@H]2c1ccc(OCCO)cc1 | 1.54 | 2.15 (inactive) | 1.44 (inactive) | 4.41 (inactive) | 2.41 | -0.662 (inactive) | -0.003 | 1.85 | 1.13 | -0.144 | 0.915 | -0.18 | 0.226 | -0.718 (inactive) | 1.29 | 1.28 | 0.483 | 1.37 | 0.817 | 0.49
2 | CC[C@H]1C2=C3C(CC[C@H]4C(OC)OC[C@](C)([C@@H]34)N(C(=O)OC(C)(C)C)C2)C(CO)C1CO (stereo not given in full) | 1.4 | -1.22 (inactive) | 1.21 (inactive) | -0.565 (inactive) | 3.35 | -0.468 (inactive) | 0.762 | 0.0676 | 1.11 | 0.477 | 0.593 | 1.54 | 1.6 | -0.715 (inactive) | 0.754 | 1.16 | 0.194 | 1.07 | -0.212 | 0.828
3 | COc1ccc(-c2cc3c(c(-c4ccccc4)n2)[Si](C(C)C)(C(C)C)O[C@H]3c2ccccc2)cn1 | 1.11 | -0.136 (inactive) | -0.572 (inactive) | -0.0946 (inactive) | 0.965 | -1.03 (inactive) | -0.132 | 0.47 | 0.596 | 0.0215 | -0.309 | -0.0513 | -0.131 | 0.96 (inactive) | 0.22 | 0.176 | 0.0928 | 0.352 | 0.0263 | 0.605
4 | COC(=O)C1=CC(c2ccc(CO)cc2)=CC(C2CC2)N(Cc2sc3ccccc3c2Cl)C=C1C(=O)OC (stereo not given) | 1.55 | -2.21 (inactive) | -5.52 (inactive) | -1.12 (inactive) | 3.07 | -2.06 (inactive) | 0.214 | 0.331 | 1.1 | 0.157 | 1.55 | 1.02 | 0.978 | -1.16 (inactive) | 0.855 | 1.3 | 0.242 | 1.19 | 0.304 | 0.715
5 | CCOC(=O)C1=CC[C@@H](c2ccc(-c3ccc(OCc4ccccc4)cc3)c(OC)c2)N(S(=O)(=O)c2ccc(C)cc2)[C@H]1c1ccccc1 | 1.46 | -0.534 (inactive) | -1.27 (inactive) | 3.66 (inactive) | 2.93 | -0.0642 (inactive) | 0.158 | 0.73 | 1.09 | -0.0255 | 1.13 | 0.583 | 0.721 | -1.44 (inactive) | 1.24 | 1.28 | 0.12 | 1.38 | 0.273 | 0.765
6 | O=C1O[C@@H](c2ccccc2)[C@@H](c2ccccc2)N2[C@@H](c3ccccc3OCCO)[C@]3(C(=O)Nc4ccc(C#CC5=CCCCC5)cc43)[C@@H](C(=O)O)[C@H]12 | 1.34 | 2.48 (inactive) | -0.608 (inactive) | 0.341 (inactive) | 1.83 | 2.04 (inactive) | 0.0748 | 0.269 | 1.05 | -0.0321 | 1.17 | 0.702 | 0.51 | -2.47 (inactive) | 0.289 | 1.04 | 0.309 | 0.87 | 0.471 | 1.09
7 | CCN1C(C)=C(C(=O)OC)[C@@H](c2ccccc2)N2C(=O)[C@](O)(C(=O)OC)[C@@H](c3ccccc3)C(C(C)=O)=C12 | -0.107 | -3.56 (inactive) | -3.03 (inactive) | -2.26 (inactive) | 0.241 | 0.556 (inactive) | 0.0417 | 0.506 | 0.768 | 0.186 | -1.67 | 0.182 | -0.539 | -2.82 (inactive) | 0.799 | 0.529 | 0.621 | 1.04 | 0.515 | 1.15
8 | CCC(=O)[C@]12O[C@@]3([C@@H]4C(=O)OCC[C@@H]41)N(Cc1ccccc1)C(C)=C(C(=O)OC)[C@@H](c1ccccc1)N3C2=O | 0.131 | -0.641 (inactive) | -1.16 (inactive) | -1.17 (inactive) | -0.417 | 0.151 (inactive) | -0.143 | -1.66 | -0.406 | -0.246 | 0.401 | -0.393 | -0.314 | -1.15 (inactive) | 0.0848 | -0.588 | -0.0835 | -0.782 | -0.0297 | 1.47
